HIV TAR-Tat: TAR RNA-Tat peptide displacers, HIV-1, primary screen, biochemical, FRET, FAM/TAMRA-labeled Tat | HIV-1 TAR RNA, Tat peptide displacement FRET; stronger effect = higher value | z-score (test concentration not listed) | hit rate 0.6% among 100,000 | AID 1259389, 2018; active = z-score of 3 or more in at least 2 runs
CDC25B-CDK2 inh: primary biochemical HTRF screen for blockers of M-phase inducer phosphatase 2 binding to CDK2/cyclin A. z-score (concentration not given with the values). HTRF CDC25B-CDK2/CyclinA binding, anti-His/anti-Flag; stronger effect = higher value. P30305+P24941. hit rate 0.72% among 94,000; in the data active = z-score above about 3.2
Starred values were filed as active, the others as inactive; x = no result given. Rows were chosen to be rich in hits. Some 0.86% of all compounds tested hit in one or more screens of this group.

SMILES	HIV TAR-Tat	CDC25B-CDK2 inh
CSc1cccc(NC2c3ccccc3C(=O)N2c2ccccn2)c1 (stereo not drawn)	-0.2	-0.21
CNC(=O)C(C)n1sc2ccccc2c1=O (stereo not drawn)	1.84	-2.12
CCC(C)N(CCNC(=O)c1nn(C)c2c1CS(=O)(=O)c1ccccc1-2)Cc1ccco1 (stereo not drawn)	1.47	-2.22
CCCCc1c(C)nn(-c2nc(C)c(C(=O)NC(C)C)s2)c1C	2.08	-0.75
O=C(Cn1nc2c(cc1=O)CCCC2)Nc1ccc(Cl)cc1	1.33	x
O=C1C(NC2CCCCC2)=C(N2CCCCC2)C(=O)c2ccccc21	x	5.01*
Cn1c(=O)c(C(=O)O)nc2ccccc21	0.87	-1.76
C=C1c2c(Cl)ccc(O)c2C(O)=C2C(=O)[C@]3(O)C(O)=C(C(N)=O)C(=O)[C@@H](N(C)C)[C@@H]3[C@@H](O)[C@H]12	19.7*	x
Cc1nc2ncnn2c(C)c1CCC(=O)Nc1ccc(F)cc1F	x	0.22
O=C(NCc1ccco1)c1ccc2c(=O)[nH]c3c(C(=O)NCC4CCCO4)sc(=S)n3c2c1 (stereo not drawn)	4.7*	x
O=C(O)CCCNc1cc(N2CCCC2)c2noc3c2c1C(=O)c1ccccc1-3	1.49	1.31
CC1CCCN(S(=O)(=O)c2ccc(S(=O)(=O)N3CCN(c4ncccn4)CC3)cc2)C1 (stereo not drawn)	2.02	-1.87
Cc1sc2ncn(CC(=O)NCCCN3CCCC3)c(=O)c2c1S(=O)(=O)N1CCC(C)CC1	-0.07	-1.45
O=C(O)CNc1cc(N2CCCCC2)c2noc3c2c1C(=O)c1ccccc1-3	-5.97	4.4*
CC(C)N(C(=O)CN(C)S(=O)(=O)c1ccc2c(c1)NC(=O)CS2)C1CCCCC1	1.23	x
CCCSC1=C(C#N)C(c2ccc(O)c(OCC)c2)CC(=O)N1 (stereo not drawn)	-0.28	-1.05
O=C(CSc1n[nH]c(-c2ccncc2)n1)c1c[nH]c2ccccc12	-0.52	6.81*
CCNc1nc(N2CCCC2)nc2c1cnn2C	1.43	x
O=C(CCCc1nc(-c2ccco2)no1)Nc1ccncc1	4.22*	-2.06
COc1cc(NC(=O)C(C)CS(=O)(=O)c2ccc3c(c2)NC(=O)C(C)S3)cc(OC)c1 (stereo not drawn)	15.3*	x
O=C(c1ccc(Br)cc1)C(O)c1c[nH]c2ccccc12 (stereo not drawn)	1.2	0.22
N=C1C(c2nc3ccccc3[nH]2)=C(O)CN1c1ccc(F)cc1	0.18	-1.5
C=CCNC(=O)C1CCN(c2ccccc2)C1=O (stereo not drawn)	-0.5	x
O=C(O)c1cc(-c2ccc(O)c(O)c2)nc2n[nH]c(-c3ccccc3)c12	19.2*	-0.65
Cc1cc(=O)n2[nH]c(C)c(-c3ccc(Cl)cc3)c2n1	x	-3.7
SMILES	HIV TAR-Tat	CDC25B-CDK2 inh
CCSc1ncc2c(=O)n(C(CC)C(=O)N3CCC(C)CC3)cnc2n1 (stereo not drawn)	0.49	x
Cn1c(/C=C/c2ccc3c(c2)OCO3)nc2ccccc2c1=O	0.6	0.59
CCNc1cc(N(C)CCO)c2noc3c2c1C(=O)c1ccccc1-3	-0.08	-0.52
CCc1ccc(C(=O)CC2(O)C(=O)N(C(C)C)c3ccccc32)cc1 (stereo not drawn)	-0.46	15.8*
CCCS(=O)(=O)N1CCCc2ccc(NS(=O)(=O)c3ccc(OC)cc3OC)cc21	5.99*	x
O=C1c2c(O)cc(O)cc2OC(c2ccc(O)c(O)c2)C1O (stereo not drawn)	x	-1.04
CC(=O)Nc1ccc2c(c1)nc1n2CCN(C(C)C)C1	-7.6	-0.16
Cc1noc(-c2ccccc2)c1NC(=O)NCC1COc2ccccc2O1 (stereo not drawn)	x	7*
Cn1c(=O)[nH]c2nnc(-c3cccnc3)nc2c1=O	0.12	-1.67
O=C1CSc2ccc(S(=O)(=O)NCc3ccco3)cc2N1	1.7	x
Cn1nnnc1SCCCNCc1ccco1	2.22	-0.91
CCOc1ccc(CN2CCN(Cc3ccc4c(c3)OCO4)CC2)cc1	1.14	8.4*
Cc1cc(C)n(-c2nc3c(c(=O)n2CC(=O)NC(C)(C)C)CCCC3)n1	1.33	x
O=S(=O)(c1ccccc1)N1CCN(Cc2ccc3c(c2)OCO3)CC1	1.22	-0.65
CN1CCc2c(n(CC(O)CN3C(=O)c4ccccc4S3(=O)=O)c3ccccc23)C1=O (stereo not drawn)	0.59	19.4*
CCOC(=O)c1c(C)oc2c1c(CN1CCCC(C(=O)OCC)C1)c(O)c1ccccc12 (stereo not drawn)	x	-0.68
CN(C)CCN(Cc1ccccc1)S(=O)(=O)c1ccc2c(c1)CCCC(=O)N2	-0.21	x
CN(C(=O)c1nn(C)c2c1COc1ccccc1-2)c1ccccc1F	2.32	-0.5
COc1ccc(OC)c2[nH]c(=O)c(CCNS(C)(=O)=O)cc12	x	-2.03
O=S1(=O)C[C@H](NCc2ccccc2F)[C@@H](S(=O)(=O)c2ccc(F)cc2)C1	-0.26	-1.91
Cn1cnc2c(=O)oc3ccc(S(=O)(=O)NCC4CCCO4)cc3c21 (stereo not drawn)	0.33	x
Cn1c(=O)c2c(c3ccccc31)OC(=O)CC2c1ccccc1 (stereo not drawn)	-0.31	-0.44
CN(C)S(=O)(=O)c1ccc2nc(NC(=O)COc3ccc4ccccc4c3)sc2c1	0.79	x
COc1ccc(C(=O)CSc2n[nH]c(-c3ccco3)n2)cc1C	-1.88	-3.23
Cc1cc(Nc2ccc(N(C)C)cc2)c2cccc(C)c2n1	22*	-0.51
SMILES	HIV TAR-Tat	CDC25B-CDK2 inh
Fc1ccccc1-c1ccc(-c2nn3c(-c4ccco4)nnc3s2)o1	19.9*	-0.12
O=C(CSc1ccsc1[N+](=O)[O-])Nc1ccc(Br)cc1F	13.2*	3.65
CSc1cccc(NC(=O)C2CCn3c(nc4ccccc43)C2)c1 (stereo not drawn)	0.9	x
Cc1ccc(-n2nc3c(c2NC(=O)c2ccc(S(=O)(=O)N4CCCC4)cc2)CS(=O)C3)cc1 (stereo not drawn)	x	0.23
CN(C)c1ccc(O)c2c1C[C@H]1C[C@H]3[C@H](N(C)C)C(=O)C(C(N)=O)=C(O)[C@@]3(O)C(=O)C1=C2O	19.6*	x
CCC(Sc1nc2ncccc2[nH]1)C(=O)NCC1CCCO1 (stereo not drawn)	1.11	x
O=C(Cc1ccc(NC(=O)N2CCSc3ncccc32)cc1)Nc1ccc(Br)cc1	0.53	16.1*
CC1Sc2ccc(S(=O)(=O)C(C)CC(=O)NCCC3=CCCCC3)cc2NC1=O (stereo not drawn)	-1.68	x
CC(C)=CC[C@@H](OC(=O)C=C(C)C)C1=CC(=O)c2c(O)ccc(O)c2C1=O	22.8*	x
Cc1ccc(-c2cc3c4c(C)n(C)c(C)c4c(C)nn3c2)o1	35.6*	15.8*
COCCn1c(C)cc(C(=O)C(=O)Nc2nnc(-c3ccco3)s2)c1C	30.8*	-1.56
CCOC(=O)c1cnc2ccc(Br)cc2c1NCc1ccco1	-1.22	-3.2
COc1cc(C2NC(=O)c3c(sc4c3CCN(C)C4)N2)ccc1O (stereo not drawn)	-8.13	-0.03
Cc1ccccc1N1C(N)=NC(N)=NC1(C)C	x	-0.13
CCn1cc(/C=C/c2nc3ccccc3c(=O)n2CCCO)c2ccccc21	0.61	-1.49
CCOC(=O)CNC(=O)N1CCN(c2nc3cc(F)ccc3n3cccc23)CC1	0.46	x
CC(=C/C(=O)O)/C(=C\c1cccnc1)C(=O)O	x	-1.3
CCN(CCCNc1c(-c2ccc(C(C)C)cc2)c(=O)c1=O)Cc1ccccc1	1.29	x
CC1CN(C)C(C)C(/C=C(/C#N)C(N)=S)C1=O (stereo not drawn)	x	7.89*
CCOC(=O)c1c(C)oc2c1c1c(c3ccccc32)OCN(CC2CCCO2)C1 (stereo not drawn)	-5.38	16.7*
N[C@H](CO)C(=O)O	x	-0.64
